Assay results from the supplement of paper PMC6555819.

Columns and labels:
Experiment in all cases: PBM binding z-score (relative to random genomic background probes); higher = stronger binding; sequences stand for … in GC…GCGATTGACAGCGTAGAATGAAGG
[1] = test system: PPARg:RXRa DBDmut IVT, anti-RXR (DBD mutation: RXRa K156A/R161A, NR concentration 270 nM, RXRa partner concentration 90 nM)
Summary of the method: (§1)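 Binding z-scores were set against random background probes. The data came from custom Agilent 4×180K protein-binding microarrays carrying double-stranded probes with 34-nt variable regions, incubated 1 h with ligand-free nuclear receptor dimers. Partner-specific antibodies detected binding, and scanned fluorescence was regression-normalized.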

[2] = test system: PPARg:RXRa IVT, anti-PPARg (NR concentration 270 nM, RXRa partner concentration 90 nM)
Summary of the method: as §1

[3] = test system: PPARg DBDmut:RXRa IVT, anti-PPARg (DBD mutation: PPARg1 K132A/R137A, NR concentration 270 nM, RXRa partner concentration 90 nM)
Summary of the method: as §1

[4] = test system: PPARg DBDmut IVT, anti-PPARg (DBD mutation: PPARg1 K132A/R137A, NR concentration 270 nM)
Summary of the method: as §1

[5] = test system: PPARg homodimer (NR concentration 180 nM)
Summary of the method: as §1

[6] = test system: PXR:RXRa (NR concentration 270 nM, RXRa partner concentration 90 nM)
Summary of the method: as §1

[7] = test system: PXR homodimer (NR concentration 270 nM)
Summary of the method: as §1

[8] = test system: RARa:RXR (NR concentration 270 nM, RXRa partner concentration 90 nM)
Summary of the method: as §1

[9] = test system: RARa homodimer (NR concentration 270 nM)
Summary of the method: as §1

[10] = test system: RARb:RXRa (NR concentration 270 nM, RXRa partner concentration 90 nM)
Summary of the method: as §1

Sequence | PBM binding z-score [1] | PBM binding z-score [2] | PBM binding z-score [3] | PBM binding z-score [4] | PBM binding z-score [5] | PBM binding z-score [6] | PBM binding z-score [7] | PBM binding z-score [8] | PBM binding z-score [9] | PBM binding z-score [10]
ACTATTAGTTGACTTAGGGGAACCGATACGACGC | 1.27 | 0.41 | 1.51 | 1.41 | 0.783 | 0.271 | 0.621 | 0.648 | 1.36 | 0.217
ATACCAAGGTGATAGTGAGGTCGTTGATACTAAC | 0.454 | 1.64 | 0.276 | 0.701 | 1.01 | 3.17 | 1.94 | 2.23 | 0.553 | 1.51
CAAACTATGTCACCGGAAGGTCAAAGTCCGCATG | 5.08 | 5.25 | 0.711 | 1.64 | 3.93 | 4.29 | 2.1 | 4.93 | 2.43 | 3.7
TAGCCTAGGTCATTGGGCCAGTAAAGTACGCATC | 2.98 | 3.93 | -0.798 | -0.582 | 0.663 | 1.55 | -0.454 | 2.08 | 0.18 | 3.63
GCTAGCAGGTCATTTGGGTCACTCAATGACGGGC | 3.89 | 4.84 | 0.133 | -0.577 | 1.31 | 3.98 | 4.92 | 3.92 | 0.247 | 3.94
TCGAGTAGCTTAGGGGCATTCAGAATGGCGTCGA | 0.336 | -0.404 | -0.673 | -0.923 | -0.986 | 0.0972 | -0.797 | 0.217 | -1.45 | 0.238
TTATATAGGTAATACAGGTGAAAGTCGGCATCTA | 6.01 | 5.97 | 1.64 | 2.72 | 1.34 | 0.367 | 0.343 | 0.639 | 1.4 | 0.616
ACATACGGGTCAACGAGGTTATAGCACGCGTATA | 3.32 | 4.26 | 2.04 | 0.961 | 2.67 | 5.01 | 2.89 | 5.03 | 1.03 | 3.99
GCCGACAGGTGAAACGCAGGTAACTCAGGGTGGC | 0.757 | 0.528 | -0.976 | -1.57 | -0.704 | -0.343 | -0.71 | 0.331 | -1.11 | 0.705
AGAAGGAGGGCAATGAGTTGATAGCACGGGTGGC | 3.57 | 2.64 | 0.99 | -0.352 | 0.922 | 1.39 | 4.17 | 0.2 | 0.815 | 1.92
ATCGAAAGCTCGACGAGGTGAGTATACACCGTTT | -0.441 | 0.00949 | 0.478 | 0.316 | -0.162 | -0.321 | -0.326 | -0.226 | -0.876 | -0.148
ACTTGTTGGTCAGCTGAGGTCACACACAATTCGG | 1.72 | 2.7 | 1.08 | 0.437 | 2.22 | 5.63 | 1.27 | 4.54 | 0.13 | 3.71
TCTTGTAGATCAAGTAGGTTAAGAAAGCCTGAGT | 2.13 | 2.44 | 0.611 | 0.864 | 0.365 | 0.513 | 0.364 | 0.645 | 0.0237 | 0.154
TCGAGTAGGTTACCAATGGGGCATACAGCTTTCT | 3.13 | 3.01 | -0.185 | -0.3 | -0.0294 | 0.327 | -0.38 | 0.453 | -0.62 | 0.89
TAGCCTAGGTCATCCAGGGGCCAGTATAGAAAGC | 1.23 | 2.73 | 0.724 | -0.3 | 1.93 | 2.6 | -0.246 | 3.55 | 0.127 | 3.98
TCTATTAGTTGAAGGGCAATCGACGAGTCCGTTT | 2.4 | 0.352 | -0.193 | -0.223 | 0.916 | 0.833 | 0.904 | 0.162 | 0.81 | 1.24
CTCGAAAGGTCGGTTGAGGTGAGGATACGGATAA | -0.21 | 1.07 | 0.312 | -0.445 | 1.24 | 3.06 | 0.154 | 2.64 | 0.262 | 3.18
CAAGCTAGGTCACAGAGGTCAAAGTCCGTGCGTA | 5.16 | 5.87 | 0.564 | 0.34 | 6.23 | 6.96 | 12.1 | 8.03 | 2.55 | 5.47
TCTTTTAGTTGAAGGGCAACCGACGAGTCCGTTT | 2.2 | 0.777 | 2.36 | 1.84 | 0.00638 | 0.764 | 0.475 | 0.383 | 0.199 | 1.65
AGTCAAAGTTCAGTACGAGGTAACGTAAAGCACG | -0.11 | 1.83 | 0.68 | 0.981 | 1.69 | 3.02 | 1.72 | 2.35 | 1.06 | 4.11
TCTAGTTGGTCACGGAGGTCACGCACGACGGGTA | 2.9 | 4.62 | 1.18 | 2.02 | 3.23 | 4.93 | 1.26 | 5.23 | 1.73 | 4.33
TAGCCTATGTCATTCAGGGGCCAGTATAGAAAGC | 0.367 | 0.511 | -0.0468 | 0.315 | -0.12 | -0.141 | -0.435 | 0.125 | -0.558 | 0.742
TGAAAGAGGTTATAAGATCAGGGAACGTTGCAAA | -0.304 | 0.748 | -0.617 | 0.266 | 0.0455 | 0.781 | -0.571 | 1.59 | -0.227 | 1.56
